# Assay results taken from PubChem BioAssay (NCI).
# This is part of a sample that, as a whole, favours compounds with a hit. Of some 79,000 tested, about 15% had one in any assay. Unmarked numbers belong to inactive results. Cut-off read from the data, not from the text of the source: active = growth inhibition above about 70%; inactive = the rest.
# Assay: NCI Yeast Anticancer Drug Screen. Data for the mlh1 strain (AID 171);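 note: 0% = growth of vehicle-treated control cultures of the same strain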
# Details: S. cerevisiae mlh1 strain growth inhibition; at 1.2 µM; stronger effect = higher value
# How it was run: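 Compounds are applied to a genetically altered yeast strain, and its growth is compared with that of vehicle-treated cultures to give percent inhibition.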
row,Structure (SMILES),growth inhibition [%]
1,O=C1/C(=C/c2ccccc2)CCCC1CN1CCCCC1 (stereo not given),4
2,C#CCN(Cc1ccc2nc(N)[nH]c(=O)c2c1)c1ccc(C(=O)NC(CCC(=O)O)C(=O)O)cc1 (stereo not given),14
3,CCOC1(c2cccc([N+](=O)[O-])c2)c2ccccc2Oc2ccccc21,-2
4,O=C(O)CNC(=S)Nc1ccccc1,-63
5,N/C(=N/N=C/c1cc(Br)cc(Br)c1O)NO,-78
6,C[Si](C)(C)/C=C/CCNC(C#N)c1ccccc1 (stereo not given),-16
7,CCCCCCCCCCCCCCCCOP(=O)(O)OCC(N)C(=O)O (stereo not given),-23
8,CC1=C(C(=O)NCc2ccccc2)C(c2ccccc2)C(C(=O)NCc2ccccc2)=C(C)N1,-4
9,O=[N+]([O-])c1cc(S(=O)(=O)Nc2ccccc2)ccc1Nc1ccccc1,-26
10,CCOC(=O)C(Br)C(Br)c1ccccc1Cl (stereo not given),9
11,CCOC(=O)C1=C(C)NC(C)=C(C(=O)OCCNC(=O)c2ccc(N=[N+]=[N-])cc2)C1c1ccccc1C(F)(F)F (stereo not given),6
12,Cc1cc(C)c(NC(=S)NC(=O)c2ccccc2)cc1C,-34
13,CNCCCNc1c2ccccc2nc2cccc([N+](=O)[O-])c12,18
14,COc1c(O)c(C=O)c(Br)c(C=O)c1O,5
15,Cc1c(C)c(C)c(CSC(=N)N)c(C)c1C,-35
16,CNC(=O)OCc1c(COC(=O)NC)c(-c2ccc(Cl)cc2)n2c1CCC2,-61
17,CC(=O)OC1CC2C(C)(C)C(=O)C=C[C@]2(C)C2CCC3(C)C(=CCC3[C@H](CO)C[C@H](O)C(=O)C(C)(C)O)[C@]12C (stereo not given in full),-35
18,CCCCCCOC(=O)NCCOC(=O)Nc1ccccc1,-1

row,Structure (SMILES),growth inhibition [%]
1,C[C](C)(C)[Ge]([O][Ge]([c]1ccccc1)[c]1ccccc1)([O][Ge]([c]1ccccc1)[c]1ccccc1)[C](C)(C)C,0
2,CCc1c(Cl)c(C)cc(O)c1Cl,6
3,Cc1nc(Nc2ccccc2[N+](=O)[O-])sc1C(=O)CC(=O)C(=O)Nc1c(C(C)C)cccc1C(C)C,2
4,CCCCCCC(O)CNCc1ccnc2ccc(OC)cc12 (stereo not given),5
5,Cc1c2cccc(Sc3ccccc3)c2c2c3c(cccc13)[S+](c1ccccc1)C2 (stereo not given),0
6,C=C1CCC(O)C/C1=C/C=C1\CCCC2(C)C1CCC2C(C)CCCC(C)C (stereo not given),-24
7,NC1=NNC2(C(N)=N1)c1ccccc1-c1ccccc12,10
8,COc1cc2cc3c4cc(OC)c(OC)cc4cc[n+]3c(C)c2cc1OC,-34
9,COC(=O)NC1C(C)OC(OC2C/C=C(/C)C3C=CC4C(OC5CC(OC6CC(O)C(OC7CC(O)C(OC)C(C)O7)C(C)O6)C(O)C(C)O5)C(C)CC(C)C4C3(C)/C(O)=C3\C(=O)OC4(CC(C)C(CO)=CC4/C=C\2C)C3=O)CC1(C)[N+](=O)[O-] (stereo not given),-4
10,O=C1CSC(c2cccc(Cl)c2)N1c1ccc(-c2ccc(-n3c(-c4ccccc4)nc4ccccc4c3=O)cc2)cc1 (stereo not given),1
11,CCOC(=O)C(C(=O)OCC)=P(c1ccccc1)(c1ccccc1)c1ccccc1,1
12,COc1ccc(N=CN(C)C)c(C)c1,-37
13,Cc1cc(S(=O)(=O)Nc2nnc3cnc4ccccc4n23)c(S)cc1Cl,-3
14,O=C(Oc1ccc2c(c1)CN(Cc1ccccc1)CO2)c1ccccc1,6
15,CN(C)[C@@H]1C(=O)C(C(N)=O)=C(O)[C@@]2(O)C(=O)C3=C(O)c4c(O)cccc4C[C@H]3C[C@@H]12,-13
16,Cc1nc2c(Br)cc(Br)cc2c(=O)n1-c1ccccc1NC1OCC(O)C(O)C1O (stereo not given),0
17,Cc1cc(N(CCOS(C)(=O)=O)CCOS(C)(=O)=O)ccc1C=Nc1ccc(-c2nc(Cc3ccccc3)sc2C)cc1,-32
